# PubChem BioAssay
# Results filed as inconclusive are left out. The source made the active and inactive calls. Unless noted, no stated cut-off is given here; in the data, active means inhibition above about 80%; inactive means the rest.
# Experiments:
# [1] = rescue of PC12 cells from polyQ htt toxicity – LDH release (AID 1610); conditions: PC12 mutant huntingtin toxicity, final LDH at 4 uM, stronger effect = lower value
# [2] = chitosan synthesis blockers in C. neoformans – flow cytometry, Cibacron Brilliant Red staining (AID 1347148; call rule not given here;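 further: compound exposure lasted three days at 37 degrees C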); conditions: Cryptococcus neoformans chitosan, stronger effect = lower value; at 10 µM unless noted
# [3] = target: ATP-dependent translocase ABCB1 (Homo sapiens) (UniProt P08183); assay: P-glycoprotein substrate transport blockade – cell-based (AID 377; in the data active means fluorescence slope change above about 50%); conditions: MDR1-expressing cells, fluorescent substrate accumulation slope; stronger effect = higher value; concentration not given here
# [4] = growth inhibition, single agent or in combination, cell-based, chromothripsis tumors, cisplatin or BGB combos (AID 1671449); conditions: LFS_MB_P medulloblastoma cells;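 further: cells exposed for 96 hours; 0% = vehicle DMSO and 100% = killing by high DMSO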
# [5] = growth inhibition, single agent and combos, cell-based, chromothripsis tumors, cisplatin or BGB combos (AID 1671450); conditions: HDN33 neuroblastoma cells, stronger effect = higher value;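 further: cells exposed to compound for four days; 0% = vehicle DMSO and 100% = cell killing by high DMSO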
# [6] = growth inhibition, single agents and combos, ICB984, cell-based, cisplatin or BGB combos, synergistic combos for chromothripsis tumors (AID 1671451; call rule not given here;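 further: cells exposed for 96 hours before readout; 0% = vehicle DMSO and 100% = killing by high DMSO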); conditions: ICB984 medulloblastoma cells, drug combinations, stronger effect = higher value
# [7] = growth inhibition, single agents and combos, LFS_MB_1R, cell-based, cisplatin or BGB combos, synergistic combos for chromothripsis tumors (AID 1671452); conditions: LFS_MB_1R medulloblastoma cells, stronger effect = higher value;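 further: cells exposed for 96 hours before readout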
# [8] = growth inhibition, single agents and combos, HTB85, cell-based, BGB or cisplatin IC20 combos, synergistic combos for chromothripsis tumors (AID 1671453); conditions: HTB85 osteosarcoma cells, drug combinations, stronger effect = higher value;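 further: cells exposed for 96 hours before readout; 0% = vehicle DMSO and 100% = high DMSO killing control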
# [9] = growth inhibition, single agents and combos, CRL2098, cell-based, BGB or cisplatin IC20 combos, synergistic combos for chromothripsis tumors (AID 1671454); conditions: CRL2098 osteosarcoma cells, drug combinations, stronger effect = higher value;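 further: cells exposed for 96 h before readout; 0% = vehicle DMSO and 100% = killing by high DMSO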
# [10] = growth inhibition, single agents and combos, HD-MB03, cell-based, BGB or cisplatin IC20 combos, synergistic combos for chromothripsis tumors (AID 1671455; in the data active means inhibition above about 83%;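 further: 0% = vehicle DMSO and 100% = high DMSO as cytotoxic control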); conditions: HD-MB03 medulloblastoma cells, stronger effect = higher value
# [11] = growth inhibition, single agents and combos, UWB1.289, cell-based, BGB or cisplatin combos, synergistic combos for chromothripsis tumors (AID 1671456); conditions: UWB1.289 ovarian carcinoma cells, stronger effect = higher value;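 further: cells exposed to compound for four days; 0% = vehicle DMSO and 100% = killing by high DMSO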
# [12] = growth inhibition, single agents and combos, LFS_MB_2R, cell-based, cisplatin combos, synergistic combos for chromothripsis tumors (AID 1671457); conditions: LFS_MB_2R medulloblastoma cells, stronger effect = higher value;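 further: cells exposed to compound for four days before readout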
# [13] = growth inhibition, MDA-MB-436, cell-based, BGB or cisplatin combos, synergistic combos for chromothripsis tumors (AID 1671458; call rule not given here;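 further: cells exposed for 96 hours; 0% = vehicle DMSO and 100% = killing by high DMSO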); conditions: MDA-MB-436 breast carcinoma growth inhibition, drug combinations, stronger effect = higher value
# [14] = UWB1.289_BRCA1 ovarian cancer growth, cell-based, BGB or cisplatin combinations (AID 1671459); conditions: UWB1.289 BRCA1 ovarian carcinoma, drug combinations, stronger effect = higher value
# [15] = drug combination toxicity in non-malignant astrocytes – cell-based, BGB or cisplatin IC20 combos, cytotoxicity control for chromothriptic childhood tumor combination screen (AID 1671460); conditions: Human astrocytes, viability inhibition, drug combinations, at 0.5 µM, stronger effect = higher value;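 further: cells exposed to compounds for 96 hours before viability readout; 0% = vehicle and 100% = killing control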
# [16] = BT084 cell growth, single and combined drugs, ICGC_MB145, cisplatin and BGB IC40 combos (AID 1671461); conditions: BT084 medulloblastoma cells, drug combinations, stronger effect = higher value;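 further: cells exposed to drugs for 96 hours; 0% = vehicle DMSO and 100% = high DMSO full killing control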
# [17] = RCMB18 cell growth, single agent and combined, cisplatin and BGB IC40 combos (AID 1671462); conditions: RCMB18 medulloblastoma cells, stronger effect = higher value;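 further: cells exposed to compound for four days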
# [18] = CRL1545 cell growth, single agent and combined, cisplatin and BGB IC20 combos (AID 1671464); conditions: CRL1545 osteosarcoma cells, stronger effect = higher value;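 further: cells exposed to compound for 96 hours before readout; 0% = vehicle DMSO and 100% = high DMSO killing control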
# [19] = measured here: combination with BGB IC40, at 0.05 µM
# [20] = measured here: with BGB IC20 combination, at 0.5 µM
# [21] = measured here: with cisplatin IC20 combination, at 0.5 µM
# [22] = measured here: combination with cisplatin, at 0.5 µM
# [23] = measured here: combination with cisplatin, at 5 µM
# Sequence of ATP-dependent translocase ABCB1 (Homo sapiens) (P08183 whole entry, looked up): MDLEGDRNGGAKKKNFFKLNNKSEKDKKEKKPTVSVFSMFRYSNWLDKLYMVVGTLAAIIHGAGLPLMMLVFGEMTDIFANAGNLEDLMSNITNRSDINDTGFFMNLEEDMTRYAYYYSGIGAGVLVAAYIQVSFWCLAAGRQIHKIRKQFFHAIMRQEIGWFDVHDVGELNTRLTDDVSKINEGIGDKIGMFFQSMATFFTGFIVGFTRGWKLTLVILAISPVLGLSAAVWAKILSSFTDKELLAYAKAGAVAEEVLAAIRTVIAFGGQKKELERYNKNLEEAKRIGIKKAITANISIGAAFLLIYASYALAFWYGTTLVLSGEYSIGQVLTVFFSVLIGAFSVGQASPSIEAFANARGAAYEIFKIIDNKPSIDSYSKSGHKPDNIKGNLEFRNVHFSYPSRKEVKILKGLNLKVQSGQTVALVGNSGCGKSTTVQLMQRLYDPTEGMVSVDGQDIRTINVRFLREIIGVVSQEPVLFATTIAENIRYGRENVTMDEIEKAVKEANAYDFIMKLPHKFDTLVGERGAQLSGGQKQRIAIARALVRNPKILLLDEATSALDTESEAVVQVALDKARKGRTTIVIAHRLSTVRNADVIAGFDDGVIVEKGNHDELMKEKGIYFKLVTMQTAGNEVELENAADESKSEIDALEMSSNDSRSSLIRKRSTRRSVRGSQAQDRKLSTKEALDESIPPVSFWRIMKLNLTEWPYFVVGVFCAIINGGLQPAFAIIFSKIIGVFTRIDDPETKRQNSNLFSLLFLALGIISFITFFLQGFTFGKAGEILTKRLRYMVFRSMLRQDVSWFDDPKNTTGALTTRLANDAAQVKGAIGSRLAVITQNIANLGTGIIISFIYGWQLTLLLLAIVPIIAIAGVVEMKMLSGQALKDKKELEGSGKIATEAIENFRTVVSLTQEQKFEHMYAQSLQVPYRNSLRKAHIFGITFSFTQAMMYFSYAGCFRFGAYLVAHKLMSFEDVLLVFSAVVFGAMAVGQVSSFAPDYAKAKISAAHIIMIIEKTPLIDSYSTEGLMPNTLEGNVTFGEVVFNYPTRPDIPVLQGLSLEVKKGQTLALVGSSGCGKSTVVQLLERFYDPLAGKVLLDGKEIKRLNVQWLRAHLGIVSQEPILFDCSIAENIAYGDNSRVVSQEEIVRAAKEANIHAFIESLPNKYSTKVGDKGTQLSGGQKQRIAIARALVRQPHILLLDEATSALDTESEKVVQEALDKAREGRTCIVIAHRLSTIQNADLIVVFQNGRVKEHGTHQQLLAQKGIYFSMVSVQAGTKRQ
smiles,measurement,setting,value
CO[C@@]12[C@@H]3NC3CN1C1=C(C(=O)C(N)=C(C)C1=O)[C@@H]2COC(N)=O (stereo partly specified),normalised LDH release,[1],0.873
same,fold fluorescence,[2],4.49 [at 149.6 µM] (inactive)
COC1CC2CCC(C)C(O)(O2)C(=O)C(=O)N2CCCCC2C(=O)OC(C(C)CC2CCC(O)C(OC)C2)CC(=O)C(C)/C=C(\C)C(O)C(OC)C(=O)C(C)CC(C)/C=C/C=C/C=C/1C (stereo unspecified),fold fluorescence,[2],6.13 [at 54.7 µM] (inactive)
COc1cccc2c1C(=O)c1c(O)c3c(c(O)c1C2=O)C[C@@](O)(C(=O)CO)C[C@@H]3OC1C[C@H](N)[C@H](O)[C@H](C)O1 (stereo partly specified),fold fluorescence,[2],5.77 [at 92 µM] (inactive)
CCC(NC(C)C)C(O)c1ccc(O)c(O)c1 (stereo unspecified),fluorescence slope change,[3],50.8% (active)
O=C(O)c1ccccc1Nc1ccccc1,fold fluorescence,[2],3.75 [at 234.5 µM] (inactive)
C[C@@H]1CC2C3CCC4=CC(=O)C=C[C@]4(C)[C@@]3(F)[C@@H](O)C[C@]2(C)[C@@]1(O)C(=O)CO (stereo partly specified),fold fluorescence,[2],10.5 [at 127.4 µM] (inactive)
CCCCC[C@H](CC(=O)NO)C(=O)N[C@H](C(=O)N1CCC[C@H]1CO)C(C)C,normalised LDH release,[1],1.19
c1ccc(C2CN3CCSC3=N2)cc1 (stereo unspecified),fluorescence slope change,[3],29.7% (inactive)
O=C(O)Cc1cc(I)c(Oc2ccc(O)c(I)c2)c(I)c1,fluorescence slope change,[3],75.2% (active)
CCC[C@@H]1C[C@@H](C(=O)N[C@@H](C2O[C@H](SC)[C@H](O)[C@@H](O)[C@H]2O)[C@H](C)Cl)N(C)C1 (stereo partly specified),fluorescence slope change,[3],138% (active)
O=C(Nc1ccccc1)c1ccccc1O,inhibition,"[4]; at 0.5 µM, stronger effect = higher value",-6.1% (inactive)
same,inhibition,"[4]; measured here: combination with BGB IC20, at 0.005 µM",6.63%
same,inhibition,"[4]; measured here: combination with BGB IC40, at 0.005 µM",36%
same,inhibition,[4]; [19],-10.8%
same,inhibition,"[4]; measured here: combination with cisplatin, at 0.5 µM, stronger effect = higher value",-0.1%
same,inhibition,"[4]; measured here: combination with cisplatin, at 5 µM, stronger effect = higher value",3.47%
same,inhibition,"[5]; BGB combo, at 5 µM",22.1%
same,inhibition,[5]; at 0.5 µM,6.53% (inactive)
same,inhibition,"[5]; cisplatin combo, at 5 µM",16.8%
same,inhibition,[5]; [20],4%
same,inhibition,[5]; [21],11.1%
same,inhibition,"[5]; single agent, at 5 µM",27.8%
same,inhibition,"[6]; BGB IC20 combo, at 0.005 µM",-13.9%
same,inhibition,"[6]; BGB IC40 combo, at 0.005 µM",-1.37%
same,inhibition,"[6]; BGB IC40 combo, at 0.05 µM",0.369%
same,inhibition,[6]; at 0.5 µM,-10.1% (inactive)
same,inhibition,"[6]; cisplatin combo, at 0.05 µM",0.369%
same,inhibition,"[6]; cisplatin combo, at 0.5 µM",-23.4%
same,inhibition,"[6]; cisplatin combo, at 5 µM",-15.5%
same,inhibition,"[6]; measured here: 5 uM single agent, at 5 µM",19.2%
same,inhibition,[7]; at 0.5 µM,-12.4% (inactive)
same,inhibition,[7]; [19],-23.1%
same,inhibition,[7]; [22],-15.5%
same,inhibition,[7]; [23],13.9%
same,inhibition,[8]; at 0.5 µM,1.9% (inactive)
same,inhibition,"[8]; measured here: with BGB IC20, at 0.5 µM",-7.23%
same,inhibition,"[8]; measured here: with BGB IC20, at 5 µM",16.9%
same,inhibition,"[8]; measured here: with cisplatin IC20, at 0.5 µM",3.88%
same,inhibition,"[8]; measured here: with cisplatin IC20, at 5 µM",16.9%
same,inhibition,"[8]; single agent, at 5 µM",20.7%
same,inhibition,[9]; at 0.5 µM,-8.88% (inactive)
same,inhibition,"[9]; measured here: combination with BGB at IC20, at 0.5 µM",-7.52%
same,inhibition,"[9]; measured here: combination with cisplatin at IC20, at 0.5 µM",4.38%
same,inhibition,[10]; at 0.5 µM,-0.28% (inactive)
same,inhibition,"[10]; measured here: combo with BGB at IC20, at 0.5 µM",1.59%
same,inhibition,"[10]; measured here: combo with cisplatin at IC20, at 0.5 µM",-2.6%
same,inhibition,[11]; at 0.5 µM,10.7% (inactive)
same,inhibition,"[11]; measured here: inhibition with BGB combination, at 0.05 µM",0.707%
same,inhibition,"[11]; measured here: inhibition with cisplatin combination, at 0.05 µM",-5.75%
same,inhibition,[12]; at 0.5 µM,6.25% (inactive)
same,inhibition,[12]; [22],7.79%
same,inhibition,[12]; [23],26.7%
same,inhibition,[13]; at 0.5 µM,-7.25% (inactive)
same,inhibition,"[13]; measured here: BGB combination, at 0.5 µM",-6.93%
same,inhibition,"[13]; measured here: BGB combination, at 5 µM",9.41%
same,inhibition,"[13]; measured here: cisplatin combination, at 0.5 µM",-18%
same,inhibition,"[13]; measured here: cisplatin combination, at 5 µM",28.1%
same,inhibition,"[14]; BGB combination, concentration series, at 5 µM",20.8%
same,inhibition,[14]; at 0.5 µM,4.85% (inactive)
same,inhibition,"[14]; cisplatin combination, concentration series, at 5 µM",20.1%
same,inhibition,[15],6.87% (inactive)
same,inhibition,[15]; measured here: combo with BGB IC20,7.24%
same,inhibition,[15]; measured here: combo with cisplatin IC20,10.9%
same,inhibition,[16]; at 0.5 µM,1.08% (inactive)
same,inhibition,"[16]; cisplatin combination, at 0.5 µM",7.73%
same,inhibition,"[16]; cisplatin combination, at 5 µM",-4.41%
same,inhibition,"[16]; measured here: BGB IC40 combination 0.05 uM, at 0.05 µM",23%
same,inhibition,"[16]; single agent, at 5 µM",16.7%
same,inhibition,[17]; at 0.5 µM,11.8% (inactive)
same,inhibition,"[17]; cisplatin combo, at 5 µM",41.7%
same,inhibition,"[17]; measured here: BGB IC40 combination, at 0.05 µM",-1.52%
same,inhibition,[17]; [22],26.1%
same,inhibition,"[17]; single agent, at 5 µM",5.55%
same,inhibition,[18]; at 0.5 µM,-2.83% (inactive)
same,inhibition,[18]; [20],17.8%
same,inhibition,[18]; [21],-13.1%
same,inhibition,"[18]; single agent, at 0.05 µM",12.8%
same,inhibition,"[18]; single agent, at 5 µM",42.5%
CN[C@@H]1[C@H](OC2[C@H](O[C@H]3[C@H](O)[C@@H](O)[C@H](N=C(N)N)[C@@H](O)[C@@H]3N=C(N)N)O[C@@H](C)[C@]2(O)C=O)O[C@@H](CO)[C@H](O)[C@H]1O (stereo partly specified),normalised LDH release,[1],0.965
CC(C)CC1C(=O)N2CCC[C@H]2C2(O)O[C@](NC(=O)C3C=C4c5cccc6[nH]c(Br)c(c56)C[C@H]4N(C)C3)(C(C)C)C(=O)N12 (stereo partly specified),normalised LDH release,[1],0.995
